Molecules are shown by their SMILES.
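Further: listed percent inhibition of PRKG1 is a mean value.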

For this assay, the target named is T1, cGMP-dependent protein kinase 1 (Homo sapiens) (UniProt Q13976).
T1 sequence (whole entry): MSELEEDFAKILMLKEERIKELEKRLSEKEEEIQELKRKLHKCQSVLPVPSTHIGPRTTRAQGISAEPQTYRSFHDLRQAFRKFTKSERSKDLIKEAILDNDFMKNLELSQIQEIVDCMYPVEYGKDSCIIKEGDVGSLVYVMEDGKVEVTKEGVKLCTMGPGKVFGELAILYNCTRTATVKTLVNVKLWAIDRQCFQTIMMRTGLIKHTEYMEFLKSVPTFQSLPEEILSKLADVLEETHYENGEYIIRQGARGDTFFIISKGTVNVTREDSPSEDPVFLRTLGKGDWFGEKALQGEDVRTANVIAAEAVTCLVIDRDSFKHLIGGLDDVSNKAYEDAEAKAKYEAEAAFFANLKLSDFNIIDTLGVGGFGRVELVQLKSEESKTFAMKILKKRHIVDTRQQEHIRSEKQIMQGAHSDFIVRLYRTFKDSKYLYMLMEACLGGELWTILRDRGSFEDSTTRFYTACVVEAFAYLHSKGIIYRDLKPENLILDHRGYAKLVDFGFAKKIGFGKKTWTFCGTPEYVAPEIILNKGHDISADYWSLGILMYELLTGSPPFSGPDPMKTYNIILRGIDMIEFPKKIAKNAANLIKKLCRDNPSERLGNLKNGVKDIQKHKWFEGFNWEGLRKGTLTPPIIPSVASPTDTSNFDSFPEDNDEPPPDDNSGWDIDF
The note with it: at 1 µM.
Take `CS(=O)(=O)CCNCc1nc(-c2ccc3ncnc(Nc4ccc(OCc5cccc(C(F)(F)F)c5)cc4)c3c2)cs1`: the inhibition is 2.23%.

Regarding `Nc1nccc(-c2c(-c3ccc(F)cc3)ncn2CCCN2CCOCC2)n1`, the inhibition worked out at 4.99%.

Regarding `NS(=O)(=O)c1ccc(Nc2cc(-c3cccc(O)c3)n[nH]2)cc1`, the inhibition is 5.23%.

On to `NS(=O)(=O)c1cccc(Nc2cc(-c3ccc(F)cc3)n[nH]2)c1`, for which the inhibition is 5.63%.

Take `Cc1ccc2c(-c3ccnc(Nc4ccc5c(c4)OCCO5)n3)c(-c3ccc(C(F)(F)F)cc3)nn2n1`: the inhibition was found to be 3.63%.

Turning to `Cc1cc(O)cc(C)c1/C=C/c1cncc(C(=O)N(C)C)c1`, the inhibition came out at 3.73%.

`CN(C)c1cc2c(Nc3ccc4c(cnn4Cc4ccccc4)c3)ncnc2cn1`: the inhibition came to 4.15%.

Turning to `COC(=O)c1ccc2c(c1)C(=Cc1cc(Br)c(O)c(Br)c1)C(=O)N2`, the inhibition was 5.8%.

Consider `Nc1nccc(-c2c(-c3ccc(F)cc3)nn3cc(C(F)(F)F)ccc23)n1`, for which the inhibition is -0.49%.

On to `COc1cccc(-n2nc(C)c3c(N/N=C(\C)c4ccncc4)ncnc32)c1`, for which the inhibition was 0.55%.

In the case of `Cc1cc(Cl)cc2c1NC(=O)C2=NNc1ccc(S(N)(=O)=O)cc1`, the inhibition is 3.27%.

In the case of `Cc1ccc(O)cc1Nc1ccnc2ccc(S(C)(=O)=O)cc12`, the inhibition was 4.22%.

On to `COc1cccc(-n2ncc3c(N/N=C/c4ccc(S(C)(=O)=O)cc4)ncnc32)c1`, for which the inhibition stood at 1.69%.

On to `NS(=O)(=O)c1ccc(-c2cc3ccncc3cc2OCc2ccccc2)cc1`, for which the inhibition was found to be 4.78%.

For the compound `Cc1ccc2c(c1)/C(=N/Nc1ccc(S(N)(=O)=O)cc1)C(=O)N2`, the inhibition worked out at 0.41%.

As for `CCCN1CCCC(c2ccc(Nc3nc(Nc4cc(F)ccc4C(N)=O)c4cc[nH]c4n3)c(OC)c2)C1` (stereo not drawn), the inhibition came to 32.9%.

`COC(=O)c1cncc(/C=C/c2c(C)cc(O)cc2C)c1`: the inhibition was found to be 2.75%.

Turning to `Cc1ccc(Nc2ccnc(Nc3cccc(C(N)=O)c3)n2)cc1O`, the inhibition was found to be 3.77%.

On to `Nc1ccc(C#Cc2cncnc2Nc2ccc(OCc3cccc(F)c3)c(Cl)c2)cc1`, for which the inhibition is 1.31%.

`CN(C)C(=O)O[C@@H]1CN[C@@H](C#Cc2cc3ncnc(Nc4ccc(OCc5cccc(F)c5)c(Cl)c4)c3s2)C1`: the inhibition was 1.64%.

With `NS(=O)(=O)c1ccc(N/N=C2\C(=O)Nc3ccc(Cl)cc32)cc1`, the inhibition stood at 6.01%.

For the compound `Cc1nc(-c2ccccc2)n2nc(NCCCN3CCOCC3)ncc12`, the inhibition is 3.22%.

Turning to `CCOc1nccc2c1nc(-c1nonc1N)n2CC`, the inhibition came out at 5.91%.

As for `O=S(=O)(CCOCc1ccc(-c2ccc3ncnc(Nc4ccc(OCc5cccc(F)c5)c(Cl)c4)c3c2)o1)c1ccccc1`, the inhibition came to 2.37%.

`NC(=O)c1cccc(Nc2nccc(Nc3cccc(F)c3)n2)c1`: the inhibition was -0.32%.

For `C[C@@H](Oc1cc(-n2cnc3ccc(OCC4CCN(C)CC4)cc32)sc1C(N)=O)c1ccccc1C(F)(F)F`, the inhibition is 0.25%.

Consider `FC(F)(F)c1ccc(-c2nn3ncccc3c2-c2ccnc(Nc3ccc4c(c3)OCCO4)n2)cc1`, for which the inhibition was found to be 5.3%.

`Cc1cc(-c2ccccn2)cc(C)c1/C=C/c1cncc(-c2nn[nH]n2)c1`: the inhibition was determined as 5.76%.

As for `COc1ccc2ncnc(Nc3ccc(OCc4ccccc4)cc3)c2c1`, the inhibition is 1.95%.

Consider `CN(C)CCCn1c(-c2nonc2N)nc2cnccc21`, for which the inhibition is 4.99%.

As for `[O-][S+]1CCN(Cc2ccc(-c3ccc4ncnc(Nc5ccc(OCc6ccccc6)c(Cl)c5)c4c3)o2)CC1`, the inhibition came out at 0.53%.

For `OCc1ccc(-c2nc(-c3ccccn3)c(-c3ccc4c(c3)OCO4)[nH]2)cc1`, the inhibition came to 2.98%.

Consider `COc1cc(Nc2nccc(-c3cnn4ncccc34)n2)cc(OC)c1`, for which the inhibition worked out at 57.2%.

As usually defined, the inhibition is the relative decrease from the control value, in per cent.
